Measured values taken from PubChem BioAssay (NCI).
“And” between values parts separate entries of the source, which are not always exact repeats. Equal values may be shown once. About 83,000 compounds went through this panel and 20% of them were active in at least one assay; those are over-represented in the sample as a whole.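 Single-dose data. Exposure time 48 hours. Values below 10 considered active.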 A number with no mark means an inactive call. The source made the active and inactive calls.

Tests used:
Experiment in all cases: NCI-60 one-dose screen, 48 h (100 = growth as untreated, 0 = no growth, -100 = all killed)
Details in all cases: 10 µM unless noted
T-47D breast = test system: T-47D breast
BT-549 breast = test system: BT-549 breast
MDA-MB-435 melanoma = test system: MDA-MB-435 melanoma
SW-620 colon = test system: SW-620 colon
MCF7 breast = test system: MCF7 breast
HCT-116 colon = test system: HCT-116 colon
HCC-2998 colon = test system: HCC-2998 colon
KM12 colon = test system: KM12 colon
MDA-MB-468 breast = test system: MDA-MB-468 breast

Compound	growth (T-47D breast)	growth (BT-549 breast)	growth (MDA-MB-435 melanoma)	growth (SW-620 colon)	growth (MCF7 breast)	growth (HCT-116 colon)	growth (HCC-2998 colon)	growth (KM12 colon)	growth (MDA-MB-468 breast)
COc1ccc(-c2cc(C(=O)N=Nc3c(O)[nH]c4ccc(Cl)cc34)c3ccccc3n2)cc1	102%	107%	44.4%	7.42% (active)	19.2%	65.6%	19.3%	28%	74.9%
O=C1NC(=NC23CC4CC(CC(C4)C2)C3)N/C1=C\c1ccc2ncccc2c1	22.5%	16.2%	-22.6% (active)	1.21% (active)	-11.4% (active)	3.24% (active)	22.7%		19.4%
O=C1c2cccc3c(N4CCN(Cc5ccccc5)CC4)ccc(c23)C(=O)N1c1cccc(-c2nn(-c3ccccc3)cc2-c2nc3ccccc3s2)c1	97.6%	114%	108%	101%	88.6%	100%	127%		95.7%
Cc1oc(-c2ccccc2)nc1CN[C@@H]1C[C@@H]2C[C@H]([C@H]1C)C2(C)C	0.388% (active)	39.3%	71.3%	22.8%	-4.81% (active)	9.06% (active)	-75.6% (active)	64.3%	-83.7% (active)
CN(C(=O)CN1C(=O)/C(=C/c2ccco2)SC1=S)C1CCS(=O)(=O)C1 (stereo not given)	75.7%	91.3%	97%	99.9%	91.1%	96.7%	104%		72%
Cc1ccc(C(C)C)cc1Oc1cccc(-c2c(-c3ccc(C(F)(F)F)cc3)ncn2C2CCNCC2)n1	-83.6% (active)	-98.6% (active)	-93.4% (active)	-85.5% (active)	-85.3% (active)	-94.3% (active)	-85.4% (active)	-79.5% (active)	-90.3% (active)
Cc1ccc(C(=O)Nc2cccc(C(=O)NC(=S)Nc3ccc(S(N)(=O)=O)cc3)c2)cc1	47.6%	51.4%	72.5%	116%	57.2%	71.6%	95.8%	76.9%	58.7%
COc1cc2cc(C(=O)N3C[C@@H](CCl)c4c3cc(OC(=O)N(CCC(=O)N3CCN(C)CC3)C3CCCCC3)c3ccccc43)[nH]c2c(OC)c1OC	-43.1% (active)	-94.4% (active)	-90.8% (active)	-55% (active)	-59.6% (active)	-88.1% (active)	-91% (active)	-39.1% (active)	-91.8% (active)
COc1ccc2[nH]c(=O)cc(-n3ncc(C(=O)/C=C/c4cc(OC)c(OC)c(OC)c4)c3C)c2c1	5.38% (active)	-57.2% (active)	1.51% (active)	-51.9% (active)	1.39% (active)	-52.9% (active)	-93.9% (active)		-71.1% (active)
COc1sc(/C=N/NC(=O)c2[nH]c3ccc(Br)cc3c2-c2ccccc2)cc1Br	62%	-29.1% (active)	-26.5% (active)	6.77% (active)	4.42% (active)	-5.78% (active)	8.54% (active)	2.33% (active)	-14.5% (active)
O=C(Cn1c(/C=C/c2ccc([N+](=O)[O-])cc2)nc2ccccc2c1=O)Nc1ccccc1	79.9%	63.1%	91%	83.6%	78.5%	61.2%	79.8%		45.4%
CCc1ccc(SC2c3cc(OC)ccc3Oc3nc(N)c(C#N)c(N)c32)cc1 (stereo not given)	-52% (active)	-67.8% (active)	-22.1% (active)	-42.9% (active)	-45.4% (active)	-96% (active)	-48.3% (active)	-17.7% (active)	-78.8% (active)
OCCn1cc(-c2nc3ccc4[nH]ncc4c3c3c2CCCC3)cn1	43.5%	30.5%	12.4%	21.6%	39.3%	24%	54%	18.8%	3.83% (active)
COc1ccc(NC2=C(I)C(=O)C(C)=C(C)C2=O)cc1	-21.1% (active)	81.4%	-72.4% (active)	62.1%	-8.31% (active)	-3.05% (active)	118%	19.1%	-42.3% (active)
Cn1cc(-c2cc3nc(-c4cn(C)c5ncc(Br)cc45)cc(N)n3n2)c2cc(F)ccc21	2.75% (active)	44.9%	39.8%	26.6%	27%	-44.1% (active)	-14.5% (active)	19.1%	-47.4% (active)
Nc1nn2c(-c3cc4ccccc4oc3=O)ccnc2c1N=Nc1ccccc1	85.9%	29.5%	107%	93%	52.7%	6.75% (active)	105%		78.3%
O=C1CC(c2ccc(I)cc2)OC2C=Cc3ccccc3C12 (stereo not given)	87.8%	108%	97.4%	103%	83.3%	98.9%	117%		123%
Cc1nn(-c2ccccc2)c2nc(C)n(C(=O)N/N=C/c3ccccc3)c(=O)c12	90.6%	101%	102%	101%	92.9%	102%	100%		115%
COc1ccc(NC(=O)N/N=C/c2c[nH]c3ccccc23)cc1	43.3%	19.1%	-26.1% (active)	25%	16.8%	21.5%	44.3%		16.4%

Compound	growth (T-47D breast)	growth (BT-549 breast)	growth (MDA-MB-435 melanoma)	growth (SW-620 colon)	growth (MCF7 breast)	growth (HCT-116 colon)	growth (HCC-2998 colon)	growth (KM12 colon)	growth (MDA-MB-468 breast)
CC1=C(C(=O)Nc2ccccc2)C(c2cccc3ccccc23)n2c(nc3ccccc32)N1 (stereo not given)	88.9%	-2.15% (active)	74.4%	67.6%		0.0484% (active)	90.5%	89.9%	49.9%
COc1ccc(N=Nc2c(N)nn3c(-c4ccc(F)cc4)ccnc23)cc1	61.1%	96.4%	56.2%	44.5%		71.4%	108%	86.2%	44.2%
O=C(/C=C1\C(=O)N(Cc2ccccc2)c2ccccc21)c1cc2ccccc2oc1=O	40.3%	97.1%	107%	24.2%		82.9%	113%	91.2%	29.6%
CCOc1ccccc1[C@H]1C(C(=O)c2ccc(Cl)cc2)C2(N[C@@H]1c1ccccc1)C(=O)Nc1ccccc12 (stereo not given in full)	10%	-35% (active)	-28.3% (active)	21%		3.88% (active)	6.07% (active)	12.4%	-31.1% (active)
CCOC(=O)c1ccc(NC(=S)NC(=O)c2cccc(NC(=O)c3ccc(C)cc3)c2)cc1	67.9%	63.3%	86.1%	68.2%		49.1%	98.4%	97.5%	94.1%
Cn1cc(-c2cc(N)n3nc(-c4c[nH]c5ccc(F)cc45)cc3n2)c2cccnc21	-59.7% (active)	-73.6% (active)	-76.6% (active)	-66.4% (active)		-91.4% (active)	-100% (active)	-66% (active)	-92.9% (active)
COc1ccc(/C=C/c2nc3ccccc3n3c(-c4cccc([N+](=O)[O-])c4)nnc23)cc1	-7.62% (active)	-87.5% (active)	-46.5% (active)	-22.3% (active)		-76.2% (active)	-84.5% (active)	-67.3% (active)	-65% (active)
COC(=O)c1c(C(=O)OC)c2c3ccccc3c3ccccc3n2c1C(=O)C(C)(C)C	46.4%	62.5%	83.2%	100%		59%	85.6%	62.5%	54.1%
CC1=C(C(=O)Nc2ccccc2)C(c2cccc(Cl)c2Cl)n2c(nc3ccccc32)N1 (stereo not given)	67.4%	71%	26.5%	56.5%		29.6%	25.6%	32.9%	-32.2% (active)
COc1ccc(C(=O)c2c(N)c(C#N)cn2-c2ccc([N+](=O)[O-])cc2)cc1	90.1%	113%	81.1%	105%	95.1%	106%	101%		109%
CC(=O)Nc1cccc(-n2c(COc3ccc(Br)cc3)nc3ccccc32)c1	88.5% and 109%	109% and 97.2%	107% and 103%	97.9% and 103%		101% and 102%	129% and 112%	103% and 101%	81.7% and 102%
COc1ccccc1Nc1nnc(-c2c[nH]c3ccccc23)o1	16.6%	39.7%	-40.8% (active)	40.9%	10.6%	12.5%	7.55% (active)		-25.4% (active)
O=c1[nH]c2ccccc2cc1CSc1ccccc1Nc1nccc(-c2ccc3c(c2)OCO3)n1	83.6%	67.6%	98.8%	93.2%		93.2%	116%	99.3%	84.4%
Nc1nn2c(-c3cc4cc(Br)ccc4oc3=O)ccnc2c1N=Nc1ccc(S(N)(=O)=O)cc1	77%	128%	78.5%	58.6%		56%	54.8%	48.3%	64.7%
C=CC(=O)Nc1ccc(C(=O)/C=C/c2ccc(N(C)C)cc2)c(O)c1	9.74% (active)	-45.7% (active)	-3.66% (active)	1.21% (active)		-52.6% (active)	-53.2% (active)	-64.4% (active)	
Cc1cnc2ccc(Oc3ccccc3-c3ccccc3)nn12	110%	107%	110%	124%		101%	113%	107%	108%
Nc1nnc(-c2cncc(Br)c2)c(-c2c[nH]c3ccc(Cl)cc23)n1	34.4%	95.7%	35%	82.8%		73.7%	88.8%	74.5%	59.4%
COc1ccccc1NC(=O)N/N=C/c1c[nH]c2ccccc12	36.2%	15.5%	-22.8% (active)	35.9%		10.4%	6.44% (active)	3.61% (active)	-6.01% (active)
